Assays:
Assay in all cases: DAPPL (digital affinity profiling via proximity ligation, sequencing); 10 mM Tris-HCl pH 7.5, 50 mM NaCl, 1 mM DTT, 4% glycerol, room temperature, 30 min; GST-TFs on glutathione beads, 16-mer random dsDNA library, 0.1% formaldehyde crosslink after washing; high values mean tight binding
[1] = molecular target: T1, FEV (Homo sapiens, UniProt Q99581 1-238); details: protein: recombinant; tags: N-terminal GST; dsDNA, one strand shown
T1 sequence: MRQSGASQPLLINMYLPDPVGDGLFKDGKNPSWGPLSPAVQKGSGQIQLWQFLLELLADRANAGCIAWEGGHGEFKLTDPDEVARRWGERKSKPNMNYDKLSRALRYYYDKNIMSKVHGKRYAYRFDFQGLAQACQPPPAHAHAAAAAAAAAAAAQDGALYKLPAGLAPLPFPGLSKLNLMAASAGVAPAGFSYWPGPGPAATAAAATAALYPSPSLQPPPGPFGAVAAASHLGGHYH
In short: (§1)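 Sequencing on an Illumina NextSeq500 followed washing, crosslinking with 0.1% formaldehyde, proximity ligation (BsaI/T4 ligase, 1 h, 37 °C) and PCR amplification of pools that had been incubated for 30 min at room temperature with 200 nmole of a random double-stranded 16-mer DNA library in Tris/NaCl/DTT/glycerol buffer. Each pool held DNA-barcoded human transcription factors, expressed in yeast as GST fusions and captured on glutathione beads, plus a tag-only sample. Binding signal is a hexamer's read frequency for a factor divided by its frequency in the tag-only sample.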

[2] = molecular target: ETV5 (Homo sapiens, UniProt P41161 1-510); details: protein: recombinant; tags: N-terminal GST; dsDNA, one strand shown
In short: as §1

[3] = molecular target: HSF1 (Homo sapiens, UniProt Q00613 1-529); details: protein: recombinant; tags: N-terminal GST; chain copies: 3; dsDNA, one strand shown
In short: as §1

[4] = molecular target: ELF4 (Homo sapiens, UniProt Q99607 1-663); details: protein: recombinant; tags: N-terminal GST; dsDNA, one strand shown
In short: as §1

[5] = molecular target: T2, ELK4 (Homo sapiens, UniProt P28324-2 1-405); details: protein: recombinant; tags: N-terminal GST; dsDNA, one strand shown
T2 sequence: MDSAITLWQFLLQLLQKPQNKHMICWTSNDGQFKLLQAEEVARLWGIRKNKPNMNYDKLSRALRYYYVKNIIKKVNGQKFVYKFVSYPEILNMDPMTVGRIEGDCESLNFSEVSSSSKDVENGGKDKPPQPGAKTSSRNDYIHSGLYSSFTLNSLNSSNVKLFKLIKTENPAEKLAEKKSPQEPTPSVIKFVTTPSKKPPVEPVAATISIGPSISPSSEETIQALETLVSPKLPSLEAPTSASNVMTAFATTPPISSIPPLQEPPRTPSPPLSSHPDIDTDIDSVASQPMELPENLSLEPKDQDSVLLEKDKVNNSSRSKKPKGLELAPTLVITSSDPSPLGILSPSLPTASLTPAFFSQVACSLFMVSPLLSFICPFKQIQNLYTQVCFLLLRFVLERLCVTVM
In short: as §1

[6] = molecular target: T3, ETV2 (Homo sapiens, UniProt O00321 1-342); details: protein: recombinant; tags: N-terminal GST; dsDNA, one strand shown
T3 sequence: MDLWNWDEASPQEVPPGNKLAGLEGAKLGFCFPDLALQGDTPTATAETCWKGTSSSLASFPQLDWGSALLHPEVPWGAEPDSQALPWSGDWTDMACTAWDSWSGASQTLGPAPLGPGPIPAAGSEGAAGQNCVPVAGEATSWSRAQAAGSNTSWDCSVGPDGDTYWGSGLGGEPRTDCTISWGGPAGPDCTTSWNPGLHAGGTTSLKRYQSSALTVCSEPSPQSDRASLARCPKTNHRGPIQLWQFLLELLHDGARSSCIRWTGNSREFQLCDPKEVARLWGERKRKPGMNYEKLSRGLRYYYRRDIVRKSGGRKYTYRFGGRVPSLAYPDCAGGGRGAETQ
In short: as §1

[7] = molecular target: CRX (Homo sapiens, UniProt O43186 1-299); details: protein: recombinant; tags: N-terminal GST; dsDNA, one strand shown
In short: as §1

[8] = molecular target: ETV1 (Homo sapiens, UniProt P50549 1-477); details: protein: recombinant; tags: N-terminal GST; dsDNA, one strand shown
In short: as §1

[9] = molecular target: T4, ERF (Homo sapiens, UniProt P50548 1-548); details: protein: recombinant; tags: N-terminal GST; dsDNA, one strand shown
T4 sequence: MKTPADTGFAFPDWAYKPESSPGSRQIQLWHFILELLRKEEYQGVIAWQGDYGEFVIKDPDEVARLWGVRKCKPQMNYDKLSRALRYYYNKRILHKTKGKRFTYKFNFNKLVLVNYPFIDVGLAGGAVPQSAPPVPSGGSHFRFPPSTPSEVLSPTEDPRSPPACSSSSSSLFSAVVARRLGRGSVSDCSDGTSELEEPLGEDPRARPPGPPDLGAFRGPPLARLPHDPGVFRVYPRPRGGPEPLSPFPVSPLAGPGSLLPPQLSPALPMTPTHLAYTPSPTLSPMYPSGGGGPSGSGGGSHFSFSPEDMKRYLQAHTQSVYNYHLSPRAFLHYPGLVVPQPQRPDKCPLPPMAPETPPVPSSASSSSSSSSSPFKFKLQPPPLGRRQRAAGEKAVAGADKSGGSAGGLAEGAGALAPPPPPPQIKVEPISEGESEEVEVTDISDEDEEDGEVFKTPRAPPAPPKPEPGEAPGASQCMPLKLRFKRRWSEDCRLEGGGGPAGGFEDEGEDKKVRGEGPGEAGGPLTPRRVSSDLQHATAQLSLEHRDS
In short: as §1

[10] = molecular target: T5, ETV3L (Homo sapiens, UniProt Q6ZN32 1-361); details: protein: recombinant; tags: N-terminal GST; dsDNA, one strand shown
T5 sequence: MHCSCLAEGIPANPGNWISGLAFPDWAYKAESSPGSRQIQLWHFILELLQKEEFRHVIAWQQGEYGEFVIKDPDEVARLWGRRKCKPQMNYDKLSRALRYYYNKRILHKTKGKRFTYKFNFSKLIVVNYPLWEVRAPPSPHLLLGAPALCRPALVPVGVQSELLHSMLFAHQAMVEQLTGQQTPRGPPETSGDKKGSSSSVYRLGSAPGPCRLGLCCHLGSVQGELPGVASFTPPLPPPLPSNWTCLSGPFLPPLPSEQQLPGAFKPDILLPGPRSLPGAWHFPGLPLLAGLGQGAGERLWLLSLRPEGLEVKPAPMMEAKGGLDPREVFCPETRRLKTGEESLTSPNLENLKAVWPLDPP
In short: as §1

[11] = molecular target: T6, ETS2 (Homo sapiens, UniProt P15036 1-469); details: protein: recombinant; tags: N-terminal GST; dsDNA, one strand shown
T6 sequence: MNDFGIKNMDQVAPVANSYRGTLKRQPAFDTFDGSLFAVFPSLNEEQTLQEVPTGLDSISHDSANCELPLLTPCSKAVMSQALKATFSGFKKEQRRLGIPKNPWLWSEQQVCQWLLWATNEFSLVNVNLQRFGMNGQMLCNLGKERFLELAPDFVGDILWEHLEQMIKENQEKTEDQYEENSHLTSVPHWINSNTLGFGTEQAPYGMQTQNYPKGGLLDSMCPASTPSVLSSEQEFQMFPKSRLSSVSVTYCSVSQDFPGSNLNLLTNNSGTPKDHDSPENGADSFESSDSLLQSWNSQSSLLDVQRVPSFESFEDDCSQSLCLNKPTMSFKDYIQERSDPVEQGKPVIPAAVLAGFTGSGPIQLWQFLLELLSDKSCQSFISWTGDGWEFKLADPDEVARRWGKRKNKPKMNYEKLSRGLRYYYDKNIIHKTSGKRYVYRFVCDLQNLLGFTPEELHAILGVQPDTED
In short: as §1

[12] = molecular target: T7, SPDEF (Homo sapiens, UniProt O95238 1-335); details: protein: recombinant; tags: N-terminal GST; dsDNA, one strand shown
T7 sequence: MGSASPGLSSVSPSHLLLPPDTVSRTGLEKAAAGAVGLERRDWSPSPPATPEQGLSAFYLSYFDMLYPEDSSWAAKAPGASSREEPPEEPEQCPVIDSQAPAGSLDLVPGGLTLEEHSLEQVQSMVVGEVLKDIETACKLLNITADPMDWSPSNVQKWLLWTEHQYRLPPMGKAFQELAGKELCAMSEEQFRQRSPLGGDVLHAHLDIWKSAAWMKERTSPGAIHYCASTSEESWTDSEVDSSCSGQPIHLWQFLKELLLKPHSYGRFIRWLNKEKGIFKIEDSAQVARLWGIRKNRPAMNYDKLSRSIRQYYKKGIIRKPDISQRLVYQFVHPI
In short: as §1

[13] = molecular target: T8, ETV7 (Homo sapiens, UniProt Q9Y603 1-341); details: protein: recombinant; tags: N-terminal GST; dsDNA, one strand shown
T8 sequence: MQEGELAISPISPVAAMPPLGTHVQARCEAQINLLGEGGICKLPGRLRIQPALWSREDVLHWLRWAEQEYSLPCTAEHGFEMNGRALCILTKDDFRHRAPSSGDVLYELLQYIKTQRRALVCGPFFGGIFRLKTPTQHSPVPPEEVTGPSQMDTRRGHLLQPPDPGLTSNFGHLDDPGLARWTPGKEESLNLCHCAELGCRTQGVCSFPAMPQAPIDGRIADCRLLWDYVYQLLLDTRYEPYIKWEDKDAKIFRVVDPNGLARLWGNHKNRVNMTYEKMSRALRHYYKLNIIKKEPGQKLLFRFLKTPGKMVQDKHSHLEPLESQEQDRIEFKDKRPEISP
In short: as §1

[14] = molecular target: T9, ELF5 (Homo sapiens, UniProt Q9UKW6-2 1-255); details: protein: recombinant; tags: N-terminal GST; dsDNA, one strand shown
T9 sequence: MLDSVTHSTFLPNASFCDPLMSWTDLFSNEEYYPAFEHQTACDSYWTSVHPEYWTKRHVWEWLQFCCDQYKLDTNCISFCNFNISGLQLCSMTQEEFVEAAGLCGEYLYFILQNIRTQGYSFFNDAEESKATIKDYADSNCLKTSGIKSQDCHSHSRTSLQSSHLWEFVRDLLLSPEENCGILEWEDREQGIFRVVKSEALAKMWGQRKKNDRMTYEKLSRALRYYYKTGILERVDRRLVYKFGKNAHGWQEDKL
In short: as §1

[15] = molecular target: T10, ETV3 (Homo sapiens, UniProt P41162-2 1-143); details: protein: recombinant; tags: N-terminal GST; dsDNA, one strand shown
T10 sequence: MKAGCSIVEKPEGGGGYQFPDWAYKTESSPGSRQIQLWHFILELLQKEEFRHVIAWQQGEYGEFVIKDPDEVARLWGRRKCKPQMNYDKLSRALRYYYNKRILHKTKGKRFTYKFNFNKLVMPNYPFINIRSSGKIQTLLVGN
In short: as §1

[16] = molecular target: ETV6 (Homo sapiens, UniProt P41212 1-452); details: protein: recombinant; tags: N-terminal GST; dsDNA, one strand shown
In short: as §1

Chain of CRX (O43186 whole entry): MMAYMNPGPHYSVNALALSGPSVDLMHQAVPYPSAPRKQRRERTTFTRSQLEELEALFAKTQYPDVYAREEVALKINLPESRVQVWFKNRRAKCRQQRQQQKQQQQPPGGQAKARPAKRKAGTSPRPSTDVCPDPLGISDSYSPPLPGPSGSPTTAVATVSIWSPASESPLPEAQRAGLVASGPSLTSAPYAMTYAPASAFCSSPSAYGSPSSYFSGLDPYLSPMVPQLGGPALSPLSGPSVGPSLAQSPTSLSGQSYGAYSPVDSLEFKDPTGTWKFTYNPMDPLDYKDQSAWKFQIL
Chain of ETV5 (P41161 whole entry): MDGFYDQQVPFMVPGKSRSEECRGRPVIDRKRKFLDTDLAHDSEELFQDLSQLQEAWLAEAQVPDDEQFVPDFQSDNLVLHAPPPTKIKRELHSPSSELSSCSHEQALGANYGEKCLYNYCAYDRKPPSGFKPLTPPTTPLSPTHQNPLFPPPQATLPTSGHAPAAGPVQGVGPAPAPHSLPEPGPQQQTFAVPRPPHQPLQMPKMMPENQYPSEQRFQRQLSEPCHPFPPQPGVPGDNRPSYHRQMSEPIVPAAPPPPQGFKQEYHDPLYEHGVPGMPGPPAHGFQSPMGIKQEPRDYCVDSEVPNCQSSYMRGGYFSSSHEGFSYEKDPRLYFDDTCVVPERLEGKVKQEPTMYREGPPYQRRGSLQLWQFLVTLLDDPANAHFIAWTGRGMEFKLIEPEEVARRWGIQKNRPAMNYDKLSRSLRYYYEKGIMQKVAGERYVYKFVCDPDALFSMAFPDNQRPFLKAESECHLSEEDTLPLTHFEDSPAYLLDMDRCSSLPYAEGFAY
Chain of ETV1 (P50549 whole entry): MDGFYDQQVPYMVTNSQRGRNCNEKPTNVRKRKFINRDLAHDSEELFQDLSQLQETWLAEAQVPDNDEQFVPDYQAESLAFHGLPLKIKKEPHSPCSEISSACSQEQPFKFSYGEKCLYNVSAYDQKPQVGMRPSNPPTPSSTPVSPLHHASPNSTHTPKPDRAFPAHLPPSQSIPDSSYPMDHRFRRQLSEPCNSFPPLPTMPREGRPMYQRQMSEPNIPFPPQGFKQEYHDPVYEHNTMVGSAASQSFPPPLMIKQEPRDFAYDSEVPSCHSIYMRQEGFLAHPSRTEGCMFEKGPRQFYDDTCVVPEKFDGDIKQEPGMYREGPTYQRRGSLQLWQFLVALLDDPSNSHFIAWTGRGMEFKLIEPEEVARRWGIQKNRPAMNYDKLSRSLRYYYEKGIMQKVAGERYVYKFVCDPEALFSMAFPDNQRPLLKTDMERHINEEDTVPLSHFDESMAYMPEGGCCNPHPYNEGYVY
Chain of HSF1 (Q00613 whole entry): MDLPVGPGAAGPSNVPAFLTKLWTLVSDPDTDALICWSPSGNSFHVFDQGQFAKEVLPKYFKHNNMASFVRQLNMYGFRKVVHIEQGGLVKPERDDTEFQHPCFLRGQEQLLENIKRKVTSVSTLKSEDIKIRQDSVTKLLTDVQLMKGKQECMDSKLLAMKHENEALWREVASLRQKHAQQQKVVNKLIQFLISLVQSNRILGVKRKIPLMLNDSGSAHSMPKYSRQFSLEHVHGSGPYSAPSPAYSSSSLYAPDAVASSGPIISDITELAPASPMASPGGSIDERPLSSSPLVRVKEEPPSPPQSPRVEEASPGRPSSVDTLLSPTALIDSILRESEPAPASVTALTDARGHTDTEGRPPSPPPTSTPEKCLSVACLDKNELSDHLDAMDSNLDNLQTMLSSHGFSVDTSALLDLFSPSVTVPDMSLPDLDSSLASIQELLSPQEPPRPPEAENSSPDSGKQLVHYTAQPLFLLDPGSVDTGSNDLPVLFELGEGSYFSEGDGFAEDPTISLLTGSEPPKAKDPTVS
Chain of ELF4 (Q99607 whole entry): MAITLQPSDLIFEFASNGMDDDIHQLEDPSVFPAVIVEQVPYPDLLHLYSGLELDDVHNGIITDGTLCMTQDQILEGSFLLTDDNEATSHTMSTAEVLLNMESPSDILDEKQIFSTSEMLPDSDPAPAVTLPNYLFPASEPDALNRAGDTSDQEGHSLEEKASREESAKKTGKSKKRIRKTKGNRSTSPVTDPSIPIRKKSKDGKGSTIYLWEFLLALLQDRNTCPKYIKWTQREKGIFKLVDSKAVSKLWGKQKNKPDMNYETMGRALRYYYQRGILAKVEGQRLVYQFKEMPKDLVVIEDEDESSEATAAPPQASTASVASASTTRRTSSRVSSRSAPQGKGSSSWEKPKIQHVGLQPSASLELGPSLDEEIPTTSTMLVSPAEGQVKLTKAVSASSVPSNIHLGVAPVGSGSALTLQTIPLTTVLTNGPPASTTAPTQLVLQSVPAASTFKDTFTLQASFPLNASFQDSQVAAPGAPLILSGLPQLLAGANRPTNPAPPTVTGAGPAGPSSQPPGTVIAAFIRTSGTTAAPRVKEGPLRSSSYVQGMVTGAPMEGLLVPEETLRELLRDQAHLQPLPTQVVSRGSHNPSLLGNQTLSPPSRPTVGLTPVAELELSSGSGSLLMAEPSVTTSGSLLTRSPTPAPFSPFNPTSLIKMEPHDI
Chain of ETV6 (P41212 whole entry): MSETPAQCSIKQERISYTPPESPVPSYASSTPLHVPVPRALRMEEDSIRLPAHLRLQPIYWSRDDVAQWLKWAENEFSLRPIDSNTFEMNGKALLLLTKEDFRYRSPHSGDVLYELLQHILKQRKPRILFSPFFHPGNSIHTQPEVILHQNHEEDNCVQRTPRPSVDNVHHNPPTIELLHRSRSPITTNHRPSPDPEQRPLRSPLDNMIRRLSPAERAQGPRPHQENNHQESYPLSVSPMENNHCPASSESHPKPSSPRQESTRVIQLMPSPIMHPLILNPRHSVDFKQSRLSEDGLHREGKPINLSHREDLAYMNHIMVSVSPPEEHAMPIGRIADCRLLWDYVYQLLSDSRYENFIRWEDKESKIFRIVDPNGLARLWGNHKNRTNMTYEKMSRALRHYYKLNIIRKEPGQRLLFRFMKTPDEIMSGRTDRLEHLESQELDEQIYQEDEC

Sequence: TCAAGG
- binding signal [1]: 1.08 fold enrichment (6-mer frequency, TF over GST control)
- binding signal [2]: 1.03 fold enrichment (6-mer frequency, TF over GST control)
- binding signal [3]: 1.04 fold enrichment (6-mer frequency, TF over GST control)
- binding signal [4]: 1.01 fold enrichment (6-mer frequency, TF over GST control)
- binding signal [5]: 1.07 fold enrichment (6-mer frequency, TF over GST control)
- binding signal [6]: 1.19 fold enrichment (6-mer frequency, TF over GST control)
- binding signal [7]: 1.09 fold enrichment (6-mer frequency, TF over GST control)
- binding signal [8]: 1.12 fold enrichment (6-mer frequency, TF over GST control)
- binding signal [9]: 1.09 fold enrichment (6-mer frequency, TF over GST control)
- binding signal [10]: 1.03 fold enrichment (6-mer frequency, TF over GST control)
- binding signal [11]: 1.04 fold enrichment (6-mer frequency, TF over GST control)
- binding signal [12]: 1.12 fold enrichment (6-mer frequency, TF over GST control)
- binding signal [13]: 1.17 fold enrichment (6-mer frequency, TF over GST control)
- binding signal [14]: 1.14 fold enrichment (6-mer frequency, TF over GST control)
- binding signal [15]: 1.12 fold enrichment (6-mer frequency, TF over GST control)
- binding signal [16]: 1.14 fold enrichment (6-mer frequency, TF over GST control)
